# Results: the supplement of paper PMC11417369
# The full ranking holds about 25,000 sequences; the median of “ln(normalized median fluorescence intensity)” is about 7.1, and the highest 2% start at about 10. Only a selection was taken, and the highest values are over-represented in it overall.
# System: PfSIP2 AP2 domain 1 (GST-tagged)
# Test: gcPBM binding intensity (ln(normalized median fluorescence intensity)); higher = stronger DNA binding
# Method in brief: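 DNA-binding domains from P. falciparum, fused to GST and produced in E. coli, were put on an Agilent 4 × 180k double-stranded probe array for 1 h in 1× PBS holding 1% milk, 0.2 mg/ml BSA, 0.5% salmon testes DNA and 0.03% Triton X-100. Probes were primer-extended, 36 bp long and drawn from intergenic genomic regions, with negative controls included. After Alexa488 anti-GST antibody detection and a 488 nm scan, binding intensity was set as the highest Masliner-normalised natural-log median intensity across replicate spots of either probe orientation.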
row,Sequence,gcPBM binding intensity (ln)
1,AAAAAAAAGTTGTAAGTGCATGTATATAATAATATT,8.08
2,TAAAATAAATTGTGCACACATATTTATAAATATGAA [CACACA_site2331],9.66
3,TTTTGTTATTTTTTAGTGCATATAAAGGTTGTTAAG,8.64
4,TTACTTAAATATAAGTGTCCTCAAAAAAAAAAAAAA [XGTACX_site460],6.94
5,ATTTTTTTTTTTTTTTTAAGACAAACTCTTAATTTA [CACACA_negctrl_site1389],6.78
6,GGAATAGTCGGGTGCATACACACCTTAAATATAATA [CACACA_site1081],11.4
7,TAAAGAAAAATATAAAGTACAAAAATAAAAAAAATA [XGTACX_site8226],6.93
8,AATTTAATATAATGCACACATAAAAAAAAATTCAAA [CACACA_site2062],7.16
9,TATGAACACCAACACACACACAAAAAAAAAAAAAAA [CACACA_site2013],7.3
10,TTAAAAATGTGTGTGCGTACATAATATTTCGAAAAA [XGTACX_site8197],7.03
11,CTGTACACTTAAACGGTGCAAAAAGAAAAAAAAGAA,10.9
12,ATATTTATTTTATAAAGTACTAAAAAATATATTATA [XGTACX_site8522],6.9
13,ATAAAAATTGATTATACACACGCGCACCCACAACAA [CACACA_site3536],11.2
14,AAATATTATAAAAAGGTGCATTTTTATTATATGAGT,11
15,TATTATATATTAAATGCATGTAAAAATAATATTAAA [TGCATGCA_site643],7.02
16,TTTTATGTTTATGTGGTGCATGTTTTGAAGAAAATA [GTGCAC_site9616],10.3
17,CAGGTGCACTATATTACACACGCTTCTTTTTTTTTA [CACACA_site2069],12.4
18,TTTTTGTTACCTATTGTGCACTTCATATAAATTAAA,10.8
19,GAATAATATGGACATACACACATATACATACCTATA [CACACA_site7075],7.25
20,AAAAAAATTAATAATGTGCACTTTTTAGTATTTTTA [GTGCAC_site9744],10.3
21,TCATAATGAAAACAAGCACACATACATAAAATAAAA [CACACA_site9069],7.01

row,Sequence,gcPBM binding intensity (ln)
1,TATCAATGGAAAATATATATTTGTATATATGTAATA [XGTACX_negctrl_site257],7.04
2,TACGTTATGTTGAATAGTACAATTTGGTGAACAGGT [XGTACX_site1729],7.51
3,TAAGAATTGAAAAAATGTACACAATATAAAATTGAA [XGTACX_site698],6.88
4,GTATATAAATAAATAGTGCATTATTAAAAATAATGT,9.36
5,CTATAATAACATAACACACACATGTATTTATAGGTG [CACACA_site6298],7.05
6,ATGTTTGAGCCTAAGGTGCATATAAAAATATATGTG [GTGCAC_site9690],10.7
7,TATATATATATATATGTGCACATTTTATTAAAATGT,9.6
8,AATATTTTAAGGCACACACACAAAAAAAAAAAAAAA [CACACA_site2890],7.22
9,ACATATTTTATTTTTTGTACACATATATTATTTTTT [XGTACX_site6528],7.28
10,TTATCAATAAAATGCACACACTGTAATATTATTAAA [CACACA_site6055],7.18
11,TTTATTTTATCATTTGCACACGCACCCCCACATAAA [CACACA_site8007],11.5
12,TATGAAGTGCACAATACACACTAATTCTATATAAAT [CACACA_site7269],11.2
13,CGTTATATAATAAAGGTGCATAGATATATCATTATA [GTGCAC_site9774],10.5
14,AATAATGAATTGAAATGTACATATTTTTATTAATAC [XGTACX_site8899],7.15
15,TCTTTATCCTTTCTCTTTTTATTAATTATAATATTC [TGCATGCA_negctrl_site584],6.99
16,TATGAAGTACACAATACACACTAATTATATATAAAT [CACACA_site5444],6.91
17,CAATAGTTCTTATGGGTGCAAACCACATATATATAA [GTGCAC_site9606],11.3
18,CAAACAATTAAACAAACACACATATACAAGTATATA [CACACA_site8639],7
19,AACTGTACAATTTTTGTGCACAATAATTATTAATAT [GTGCAC_site9462],8.74
20,ATATATTTTTTTTCTTCACACACATGAATTATATAT [CACACA_site9053],7.45
21,TTTTTTTATATTATACGCACTAATATATATATATAT [XGTACX_negctrl_site40],8.94

row,Sequence,gcPBM binding intensity (ln)
1,AGGTAGAAAAAAGACACACACATTATGTATATATAT [CACACA_site377],7.6
2,TATGTGTGCAAAAACTGTACACATTAAAGGTATATA [XGTACX_site7627],7.54
3,AATATAATATATTGCACACAAAAAGTGAATTATTCT [CACACA_site1684],7.12
4,TATATATATATACATTGTACATTATTGATTATAACA [XGTACX_site1678],9.52
5,TTTTAAATTTTTTAAAGTACACGTCGAAAAGGTATA [XGTACX_site76],7.93
6,CCTTTCCTTTTATAAGTGCATATAACAAATGTATAC [GTGCAC_site9872],8.88
7,TCTTAAAATATATAGGTGCAAAAAAAAAAAAAAAAA,10.6
8,AAACAGAATACATATACACACATACAAAAAAGTGCA [CACACA_site8235],7.52
9,ATTTCTTTTGTTATAGTGCATAATATTTATGTACGT,8.59
10,TTTTATTTCTTTGCACCATTTTAAATACAAACAAAT [CACACA_negctrl_site1553],10.7
11,ATATATATGTATATAACATGCAACATTTAATAATAA [TGCATGCA_site1018],7.18
12,ACCTATGTATATTATACACACTCCAAACTATTATTT [CACACA_site1817],7.19
13,AAAATTTCTTTTTTTTGTACATATATAATAATATAT [XGTACX_site7107],6.92
14,ATCATTTGCATACGCACACACACATAAAAAGAAAAA [CACACA_site355],7.54
15,TAAAAAATAAGATATACACACATATATTTATTTATA [CACACA_site7158],6.72
16,AAACAGAAGACATATACACACATACAAAAAAGTGCA [CACACA_site4699],7.62
17,TTTTTTTTTTTTTCAAGTACATATATATATATATAA [XGTACX_site2098],7.58
18,ATATAAGTACGGCATGCATGCACATTTTTTTATTCC [TGCATGCA_site101],7.09
19,TATATTATCAAAATGGTGCAATAATTTCTATATTAT [GTGCAC_site9772],9.9
20,AAAAATAAAACAATTACACACATAATTTTATTTTTA [CACACA_site928],6.86
21,TAAAATATATAAAACTGTACATTTTAAAGGCACAAC [XGTACX_site8342],7.55
